Test results: the supplement of paper PMC3334620
The full ranking holds about 33,000 sequences; the median of “E-score (-0.5 to 0.5)” is about -0.016, and the highest 2% start at about 0.3. The entries come from a sample that favours the highest values as a whole.

Molecular target: T1, Yer184c (UniProt P39961)
T1 sequence: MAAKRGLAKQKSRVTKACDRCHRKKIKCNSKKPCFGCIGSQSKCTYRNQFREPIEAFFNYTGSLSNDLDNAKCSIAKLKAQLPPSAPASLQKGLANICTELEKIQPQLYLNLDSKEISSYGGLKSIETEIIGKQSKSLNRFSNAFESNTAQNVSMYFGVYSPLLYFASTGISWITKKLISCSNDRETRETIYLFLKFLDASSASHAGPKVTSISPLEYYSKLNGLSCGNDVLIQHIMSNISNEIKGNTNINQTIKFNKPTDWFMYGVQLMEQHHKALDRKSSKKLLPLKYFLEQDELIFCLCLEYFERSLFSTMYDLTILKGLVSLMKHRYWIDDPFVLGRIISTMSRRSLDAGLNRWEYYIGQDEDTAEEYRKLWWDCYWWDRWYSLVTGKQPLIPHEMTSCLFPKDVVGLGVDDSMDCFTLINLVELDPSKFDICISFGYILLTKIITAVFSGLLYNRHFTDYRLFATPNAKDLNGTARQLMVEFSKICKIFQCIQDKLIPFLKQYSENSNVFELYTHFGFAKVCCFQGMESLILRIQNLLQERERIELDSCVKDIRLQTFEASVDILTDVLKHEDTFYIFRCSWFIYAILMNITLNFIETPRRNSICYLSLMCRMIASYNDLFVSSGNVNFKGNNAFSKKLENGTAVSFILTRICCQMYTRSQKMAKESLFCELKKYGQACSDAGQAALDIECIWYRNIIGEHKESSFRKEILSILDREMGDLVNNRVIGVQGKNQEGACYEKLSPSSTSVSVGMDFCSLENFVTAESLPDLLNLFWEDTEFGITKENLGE
Test: PBM E-score (8-mer binding enrichment) (E-score (-0.5 to 0.5)); higher = stronger / more preferred TF binding
Conditions: protein concentration: 100 nM; construct: GST-full length
Procedure, shortened: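 Yeast transcription factors, full-length or as DNA-binding domains, were expressed with a GST tag using PURExpress in vitro transcription/translation. At about 100-200 nM they were applied to universal all-10-mer Agilent arrays, double-stranded by primer extension on fresh or once-stripped slides. Fluorescent anti-GST detected bound protein, and masliner normalised the scans. E-scores for ungapped eight-base words, pooled with reverse complements, came from the Universal PBM Analysis Suite.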

First: GATCAATA
Second: ACACTGGA
The “PBM E-score” value of the first is higher: 0.164 for the first, 0.0234 for the second.

First: ATCCCTAG
Second: ATTGGTGG
The “PBM E-score” value of the first is higher: -0.0477 for the first, -0.0975 for the second.

Compared with AGTCCAGG, ATAAGGTC is higher in “PBM E-score” value: -0.206 for the first, -0.0447 for the second.

Going from CATCTCGG to AGCTTAAT, the “PBM E-score” value falls from 0.272 to 0.201.

Compared with AGGTCCGA, CGATCCGA is higher in “PBM E-score” value: 0.197 for the first, 0.305 for the second.

Compared with CGGTCCGA, GGGTCCGA is lower in “PBM E-score” value: 0.335 for the first, 0.113 for the second.

Compared with GGATCCGA, CGATCCGC is lower in “PBM E-score” value: 0.242 for the first, 0.113 for the second.

First: ACAAGTAG
Second: ATCAAGCG
The “PBM E-score” value of the first is lower: -0.201 for the first, 0.0135 for the second.

Compared with GATTTCGC, GATTTCGA is lower in “PBM E-score” value: 0.312 for the first, 0.042 for the second.

Going from CATTTCGC to GCCTTACA, the “PBM E-score” value falls from 0.0218 to -0.205.

Compared with CATGAGGG, ATTTGCCA is higher in “PBM E-score” value: -0.212 for the first, -0.0738 for the second.

Compared with ATTTGCCG, ATTTGCCC is lower in “PBM E-score” value: 0.306 for the first, 0.0315 for the second.

First: AACAAGAC
Second: ACCTCAAA
The “PBM E-score” value of the first is lower: 0.105 for the first, 0.137 for the second.

Going from CCCCTGAC to CACCGAGC, the “PBM E-score” value rises from -0.0911 to 0.231.

Going from ACCCGAGG to AGCCGAGG, the “PBM E-score” value rises from -0.00171 to 0.336.

Going from GGCCGACA to AACCGAGT, the “PBM E-score” value falls from 0.0888 to 0.0155.

Going from GGCCGAGA to CTCCGAGC, the “PBM E-score” value falls from 0.348 to 0.271.

First: CGCCGAGC
Second: AACCGAGC
The “PBM E-score” value of the first is higher: 0.344 for the first, 0.323 for the second.

First: GGCCGATA
Second: ATCCGAGG
The “PBM E-score” value of the first is higher: 0.264 for the first, 0.182 for the second.

Compared with CCCCGAGC, GACACTCA is lower in “PBM E-score” value: -0.0347 for the first, -0.0521 for the second.

Compared with ACAGCGGA, GGGTTAGA is lower in “PBM E-score” value: 0.0362 for the first, -0.134 for the second.

Going from AACGTAAT to GTTGGACA, the “PBM E-score” value falls from -0.0198 to -0.0236.

First: AATGTTCG
Second: ATCCGAGC
The “PBM E-score” value of the first is lower: 0.0469 for the first, 0.219 for the second.

First: CGCCGACA
Second: AACCGAGA
The “PBM E-score” value of the first is lower: 0.18 for the first, 0.229 for the second.

First: CCCCGAGA
Second: TCCCGAGA
The “PBM E-score” value of the first is lower: -0.123 for the first, 0.305 for the second.

Compared with CGCCGAGA, GCCCGAGA is lower in “PBM E-score” value: 0.346 for the first, 0.24 for the second.

Compared with AGCCGAGC, AGCCGATA is lower in “PBM E-score” value: 0.318 for the first, 0.142 for the second.

Going from ACCCGAGC to CACCGAGA, the “PBM E-score” value falls from 0.229 to -0.212.

Going from AGCCGAGA to CTACTGGA, the “PBM E-score” value falls from 0.326 to -0.271.

Compared with CCTCAGCG, ATAGAGGG is lower in “PBM E-score” value: 0.0964 for the first, -0.135 for the second.

First: AGGCCAAA
Second: AACAACGG
The “PBM E-score” value of the first is lower: 0.0579 for the first, 0.175 for the second.

Compared with CGAACTTC, GCCCGCAC is lower in “PBM E-score” value: 0.13 for the first, -0.0678 for the second.

Compared with AATCTGTA, GAAGAGTA is lower in “PBM E-score” value: 0.116 for the first, 0.113 for the second.

Compared with CGGTTCGC, GCGAATGA is higher in “PBM E-score” value: 0.0153 for the first, 0.149 for the second.

Going from ACGAATGA to CCGAATGA, the “PBM E-score” value rises from 0.189 to 0.321.

Going from CCGAATAC to ACGAATAA, the “PBM E-score” value falls from 0.293 to 0.0316.

First: CCGAATAA
Second: GGGTCTAC
The “PBM E-score” value of the first is higher: 0.346 for the first, -0.06 for the second.

Going from TCGCGTCA to ATGGTTTC, the “PBM E-score” value rises from -0.0846 to 0.0728.

Going from GCGAATAA to ACATCCGT, the “PBM E-score” value rises from 0.0477 to 0.167.

Compared with ACATCCGC, CCATCCGG is lower in “PBM E-score” value: 0.252 for the first, 0.143 for the second.

Compared with GCATCCGA, ACATCCGG is higher in “PBM E-score” value: 0.176 for the first, 0.397 for the second.

Going from ACATCCTG to TCATCCGA, the “PBM E-score” value rises from 0.0484 to 0.34.

Going from ACATCCGA to CCATCCGA, the “PBM E-score” value falls from 0.346 to 0.0749.

Going from ACCACAAG to CGATGCTA, the “PBM E-score” value rises from -0.0787 to 0.084.

Going from ATGTGCCG to CATAGCAG, the “PBM E-score” value falls from 0.18 to -0.293.

Compared with AAGAGGCC, ACGTCGCT is lower in “PBM E-score” value: -0.172 for the first, -0.239 for the second.

First: CCTTCAGC
Second: CGCGGAGC
The “PBM E-score” value of the first is lower: -0.152 for the first, 0.171 for the second.

Compared with CACGGATC, CGCGGAGA is higher in “PBM E-score” value: 0.256 for the first, 0.308 for the second.

Compared with CGCGGATA, AGCGGAGA is lower in “PBM E-score” value: 0.317 for the first, -0.0382 for the second.

Compared with AACGGATC, GACGGATC is lower in “PBM E-score” value: 0.306 for the first, 0.115 for the second.

Compared with CACGGATA, AGCGGATA is lower in “PBM E-score” value: 0.332 for the first, 0.0602 for the second.

Compared with CGCGGATC, CACGGATG is lower in “PBM E-score” value: 0.13 for the first, 0.108 for the second.

Going from AGCGGATC to TTACGCAA, the “PBM E-score” value falls from 0.204 to 0.0884.

First: GGCTGAAC
Second: CCCCGCGA
The “PBM E-score” value of the first is higher: 0.0871 for the first, -0.0621 for the second.

Compared with ATCCACTC, AACGGATT is higher in “PBM E-score” value: -0.00405 for the first, 0.343 for the second.

Going from TACGGATA to AACGGATA, the “PBM E-score” value rises from 0.195 to 0.374.

First: AACGGACT
Second: AACGGATG
The “PBM E-score” value of the first is lower: 0.14 for the first, 0.197 for the second.

First: GACGGATA
Second: GCCGATTA
The “PBM E-score” value of the first is lower: 0.125 for the first, 0.274 for the second.

Compared with ACTAAGGC, CGTTCAGA is lower in “PBM E-score” value: -0.0457 for the first, -0.0522 for the second.

First: ACTCATTA
Second: CGGTTGAC
The “PBM E-score” value of the first is lower: -0.0725 for the first, 0.113 for the second.

Going from CGGTTGAA to TGGTTGAA, the “PBM E-score” value falls from 0.304 to -0.0916.

Compared with ACTATGCA, ATTCCGGC is higher in “PBM E-score” value: -0.111 for the first, 0.393 for the second.

First: ATTCCCGG
Second: ATTCCTGG
The “PBM E-score” value of the first is higher: 0.384 for the first, -0.138 for the second.

First: ACTCCGGC
Second: ATTCCCCG
The “PBM E-score” value of the first is higher: 0.326 for the first, 0.117 for the second.

First: ACTCCGGG
Second: AATCCGGG
The “PBM E-score” value of the first is lower: 0.265 for the first, 0.269 for the second.

First: CCTCCGGC
Second: ATTCCCGA
The “PBM E-score” value of the first is higher: 0.3 for the first, 0.162 for the second.

Compared with ATTCCAGC, ATTCCGGG is higher in “PBM E-score” value: -0.0455 for the first, 0.356 for the second.

Compared with ATTCCGCC, CGCTTAAG is lower in “PBM E-score” value: 0.16 for the first, -0.133 for the second.

Compared with CCCTACCC, AAGATACC is higher in “PBM E-score” value: -0.256 for the first, 0.187 for the second.

Compared with GGATTCCC, AGGCTTTA is higher in “PBM E-score” value: -0.173 for the first, -0.154 for the second.

First: CAACTAGC
Second: CCTCCCCG
The “PBM E-score” value of the first is higher: 0.0974 for the first, -0.0343 for the second.

Compared with GGCCGGAA, AGACGGAT is lower in “PBM E-score” value: 0.338 for the first, 0.195 for the second.

First: GACCGGAC
Second: GGGCGGAA
The “PBM E-score” value of the first is higher: 0.245 for the first, 0.0682 for the second.

Compared with CGCCGGAG, AGCCGGAC is higher in “PBM E-score” value: 0.222 for the first, 0.339 for the second.

Going from AGCCGGAT to AGCCGTAT, the “PBM E-score” value falls from 0.402 to 0.214.

Going from GGACGGAA to AGCCGGAG, the “PBM E-score” value rises from 0.0833 to 0.402.

Going from GGCCGGAC to AGCCGTAG, the “PBM E-score” value falls from 0.294 to 0.155.

First: AGTGAGCA
Second: CGGGTTGC
The “PBM E-score” value of the first is lower: -0.0113 for the first, 0.118 for the second.

First: AGCTGGAC
Second: AAACCCAC
The “PBM E-score” value of the first is lower: -0.0983 for the first, 0.0014 for the second.

First: AACGCAGT
Second: ACTCGCCG
The “PBM E-score” value of the first is lower: -0.081 for the first, 0.131 for the second.

Going from AGCACCAT to GCCCAAGC, the “PBM E-score” value rises from -0.291 to -0.0265.

Going from CGCCGGAC to TGACGGAA, the “PBM E-score” value falls from 0.28 to 0.17.

First: AGACGGAA
Second: CGCCGGAA
The “PBM E-score” value of the first is lower: 0.277 for the first, 0.368 for the second.

First: CGGCGGAA
Second: AGCCGGAA
The “PBM E-score” value of the first is lower: 0.298 for the first, 0.423 for the second.

Going from TGCCGGAA to AGGCGGAA, the “PBM E-score” value falls from 0.421 to 0.195.

Going from TGCCGTAA to CCTGGTTC, the “PBM E-score” value falls from 0.0109 to -0.0462.
